Screens from PubChem.
The list is not random: actives were taken first. Their share in the collection is about 1.2%.
RPL19A-GFP yeast = RPL19A-GFP expression modulators in yeast, primary screen, cell-based, S. cerevisiae, multiplex flow cytometry, MLPCN | 330,000 tested, 0.3% active | percent response vs DMSO, % at 10 µM | S. cerevisiae RPL19A-GFP strain, 3 h; hits give low values;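 active = percent response vs DMSO below 50%; inconclusive = fewer than 70 events counted for the yeast strain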;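 note: median channel GFP fluorescence of the barcoded RPL19A-GFP strain; ratio of sample median GFP to plate DMSO average so 100% = DMSO; lower means less RPL19A-GFP as with rapamycin TOR inhibition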
AGP1-GFP MLPCN = modulators of AGP1-GFP expression in yeast TOR pathway, primary screen, cell-based, multiplex flow cytometry, S. cerevisiae, MLPCN library. GFP response vs DMSO, % at 10 µM. 320,000 tested, 0.02% active. 3 h; GFP as percent of DMSO wells;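 active = GFP response relative to DMSO above a set limit, near screen average plus 3 SD, cut at about 150% in these data; inconclusive = fewer than 70 cells counted for the yeast strain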;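 note: median GFP channel fluorescence of the gated AGP1 strain per well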
CIT2 TOR yeast = modulators of CIT2-GFP expression in yeast, primary screen, S. cerevisiae, GFP fusion, multiplex flow cytometry, MLPCN library; S. cerevisiae CIT2-GFP strain, 3 h; 100 means same as DMSO wells; GFP response vs DMSO, % at 10 µM; 320,000 tested, 0.065% active;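 active = GFP response relative to DMSO above a set limit, near the screen mean plus 3 SD, cut at about 150% in these data; inconclusive = Fewer than 70 cells measured for a yeast strain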;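 note: ratio of well median GFP fluorescence to mean of DMSO wells on the plate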
Pemphigus Ab inh = inhibitors of pemphigus antibody binding to DSG3, primary screen, biochemical, bead-based, flow cytometry, scFv-GFP | 310,000 tested, 0.48% active | DSG3-coupled beads, scFv-anti-DSG3-GFP binding; hits give low values | binding (percent of control), % at 10 µM | Desmoglein-3 (Homo sapiens), P32926;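 active = binding more than 3 SD below its plate's average and above zero; inconclusive = below that plate limit but binding exactly zero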;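 note: hits lower antibody fragment binding to DSG3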
Target sequence (P32926 whole entry, looked up, the tested form may be a part): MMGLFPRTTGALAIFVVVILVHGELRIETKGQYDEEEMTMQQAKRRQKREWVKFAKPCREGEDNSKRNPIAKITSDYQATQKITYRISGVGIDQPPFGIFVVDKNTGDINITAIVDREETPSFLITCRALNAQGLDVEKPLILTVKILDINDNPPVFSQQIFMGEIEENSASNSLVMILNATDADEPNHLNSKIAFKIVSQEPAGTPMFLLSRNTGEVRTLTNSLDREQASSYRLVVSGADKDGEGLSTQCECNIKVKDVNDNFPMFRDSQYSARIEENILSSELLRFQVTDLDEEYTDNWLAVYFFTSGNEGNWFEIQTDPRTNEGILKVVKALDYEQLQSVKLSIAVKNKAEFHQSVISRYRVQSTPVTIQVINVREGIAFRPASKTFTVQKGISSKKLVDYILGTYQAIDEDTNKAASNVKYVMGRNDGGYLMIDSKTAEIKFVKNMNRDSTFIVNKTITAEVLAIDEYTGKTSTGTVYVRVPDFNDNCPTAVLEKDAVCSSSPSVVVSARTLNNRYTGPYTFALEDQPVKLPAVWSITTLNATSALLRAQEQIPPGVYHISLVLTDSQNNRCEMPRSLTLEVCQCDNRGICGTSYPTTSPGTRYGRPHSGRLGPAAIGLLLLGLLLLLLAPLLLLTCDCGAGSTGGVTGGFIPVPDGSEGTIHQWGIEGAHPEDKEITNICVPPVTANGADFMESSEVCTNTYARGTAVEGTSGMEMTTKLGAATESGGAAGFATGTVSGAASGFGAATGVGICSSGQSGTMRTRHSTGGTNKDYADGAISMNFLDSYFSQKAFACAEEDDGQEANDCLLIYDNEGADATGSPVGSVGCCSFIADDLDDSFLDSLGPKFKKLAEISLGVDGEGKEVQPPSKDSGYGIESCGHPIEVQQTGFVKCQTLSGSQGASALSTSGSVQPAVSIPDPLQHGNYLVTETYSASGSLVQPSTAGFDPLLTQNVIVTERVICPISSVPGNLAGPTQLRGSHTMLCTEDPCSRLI
LAP4-GFP MLPCN = modulators of LAP4-GFP expression in yeast, primary screen, S. cerevisiae, multiplex flow cytometry, MLPCN library | 3 h; median GFP as percent of DMSO wells | GFP response vs DMSO, % at 10 µM | 320,000 tested, 0.34% active;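 active = GFP response vs DMSO above a set limit, about the screen mean plus 3 SD, cut at about 150% in these data; inconclusive = under 70 cell events counted for the yeast strain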
MEP2 TOR yeast = modulators of MEP2-GFP levels in yeast, primary screen, S. cerevisiae, multiplex flow cytometry, MLPCN library; S. cerevisiae MEP2-GFP strain, 3 h; 100% = DMSO control level; GFP response vs DMSO, % at 10 µM; 330,000 tested, 0.51% active; AID 2016, 2009;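 active = GFP response versus DMSO above a set limit, roughly screen mean plus 3 SD, cut at about 180% in these data; inconclusive = fewer than 70 cells counted for a yeast strain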;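 note: median GFP fluorescence of the barcode-gated MEP2-GFP cells per well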
Starred values were filed as active, the others as inactive; ? = inconclusive; . = not tested or not shown; [ ] = another dose, or the depositor's remark.

SMILES	RPL19A-GFP yeast	AGP1-GFP MLPCN	CIT2 TOR yeast	Pemphigus Ab inh	LAP4-GFP MLPCN	MEP2 TOR yeast
Nc1ncnc2c1CCC2	60	28	?	103	102	213*[may fluoresce violet]
CC1CCCN(CCCNC(=O)C2CCN(S(=O)(=O)N3CCC4(CC3)OCCO4)CC2)C1 (configuration not stated)	47*	18	105	104	86	120
CS(=O)(=O)c1nc(-c2ccc(F)cc2)cc(C(F)(F)F)n1	.	.	.	85	.	.
CCC12CC3CC(C1)CC(C(=O)O)(C3)C2	56	15	?	97	101	183*[may fluoresce violet]
Cc1ccc(-n2ncc(C#N)c2/N=C/N(C)C)cc1	92	102	117	.	158*	267*
CCCOc1ccc(Cc2c(Cl)nc(SC)nc2N(C)C)cc1	96	91	98	109	89	100
CCOc1ccc(NC(=O)C2CCCN(c3c(CC)c(C)nc4ncnn34)C2)cc1 (configuration not stated)	51	15	?	95	79	214*[may fluoresce violet]
O=C(Nc1nc(-c2ccccn2)cs1)c1ccc(-c2ccccc2F)o1	55	24	?	98	170*[may fluoresce violet]	173
COc1ccccc1CNc1nc(-c2cc(C)n(C)c2C)cs1	.	.	.	96	.	.
COCc1nnc(NC(=O)c2cccc(NC(=O)c3ccccc3)c2)s1	112	90	88	108	71	100
CC(=O)N(C(C)=O)c1ccc2c(c1)OCCO2	.	.	.	103	.	.
CC(=O)OCC(=O)Nc1cc(S(=O)(=O)N2CCCCCC2)ccc1Cl	103	101	98	71*	104	104
CS(=O)(=O)/C(C#N)=C\c1cnc(S(=O)(=O)c2ccccc2)s1	101	95	96	.	126	103
Cc1occc1C(=O)NNC(=O)C(c1ccccc1)c1ccccc1	103	.	100	101	104	102
CCOc1ccccc1C(=O)Nc1ccc2nc(N3CCN(c4ncccn4)CC3)cc(C)c2c1	90	97	103	.	108	109
CN(C)S(=O)(=O)c1ccc2c(c1)C(=NO)c1cc(S(=O)(=O)N(C)C)ccc1-2	105	104	105	76*	99	109
O=S(=O)(O)c1cc(O)c2ccc(Nc3ccccc3)cc2c1	.	.	.	44*	.	.
CCC(CC)C(=O)Nc1cccc(S(=O)(=O)c2cccc(NC(=O)C(CC)CC)c2)c1	97	98	92	-13*	97	102
Cc1ccc(CCN2CC(C(=O)NCCCN3CCCCCC3)CC2=O)cc1 (configuration not stated)	61	.	?	114	103	184*[may fluoresce violet]
CC(C)CN(Cc1cc(=O)oc2cc(-c3ccccc3)c(O)cc12)CC(C)C	94	95	99	93	102	96
COCOCCn1cc(CN2CCS(=O)(=O)N(Cc3ccc(-c4ccc(Cl)c(Cl)c4)cc3)C(C(C)C)C2=O)nn1 (configuration not stated)	.	.	.	98	.	.
CC(C)(C)NC(=O)COC(=O)c1ccc2c(c1)C(=O)N(Cc1ccco1)C2=O	98	100	100	97	97	98
O=C(NCC(=O)N1CCOCC1)c1ccccc1	59	15	?	121	94	212*[may fluoresce violet]
CCOC(=O)c1ccc(N/C(=N\S(=O)(=O)c2ccccc2C)c2ccccc2)cc1	98	102	93	104	115	113
CC1(C)C2CCC1(CS(=O)(=O)NC(CC(=O)O)c1cccc(Br)c1)C(=O)C2 (configuration not stated)	97	67	82	114	88	105
SMILES	RPL19A-GFP yeast	AGP1-GFP MLPCN	CIT2 TOR yeast	Pemphigus Ab inh	LAP4-GFP MLPCN	MEP2 TOR yeast
COCCn1c(-c2ccc(-c3ccc([N+](=O)[O-])cc3Br)o2)nc2c1c(=O)[nH]c(=O)n2CC(C)C	108	98	99	78*	100	95
CCCOc1ccccc1-c1nc2c([nH]1)c(=O)[nH]c(=O)n2C	65	27	?	117	95	186*[may fluoresce violet]
COc1cc2ccccc2cc1C(=O)N1CCc2ccccc21	.	.	.	103	.	.
Cc1ccc(S(=O)(=O)N2CCCOC2CNC(=O)C(=O)NCCc2ccco2)cc1 (configuration not stated)	.	.	.	82*	.	.
COc1ccc(N2CCN(S(=O)(=O)CC34CCC(CC3=O)C4(C)C)CC2)cc1 (configuration not stated)	99	98	99	114	91	103
O=C(NCCCN1CCCCC1)C1CCN(S(=O)(=O)N2CCC3(CC2)OCCO3)CC1	36*[may fluoresce violet]	?	?	105	90	154
C#CCOCCOCCOCCNc1nc(N2CCOCC2)nc(N2CCN(C(=O)CCCCCCCCCCNC(=O)[C@H]([C@@H](C)CC)n3cc(CCCCN=C(N)N)nn3)CC2)n1	88	77	90	111	119	78
O=C(NC1CCN(C(=O)Nc2ccc(F)cc2)CC1)c1cccc(F)c1	30*[may fluoresce violet]	?	?	.	59	200*[may fluoresce violet]
COC(=O)Cn1c(=O)c2c(nc(Br)n2Cc2ccccc2Cl)n(C)c1=O	36*[may fluoresce violet]	19	?	102	93	265*[may fluoresce violet]
O=C(c1ccccn1)N(Cc1ccco1)C1(C(=O)NC2CCCCC2)CCCCC1	104	109	111	.	97	99
NC(=NC(=O)c1ccc(Cl)cc1)N1N=CCC1c1ccccc1 (configuration not stated)	97	97	101	-11*	99	97
Cc1onc(-c2ccccc2)c1C(=O)NC(=S)NNC(=O)c1ccco1	98	96	84	100	158*	105
CCCCN1C(=O)C(CC(=O)NCCc2ccccn2)CC(C(=O)N(C(C)C)C(C)C)=C1C (configuration not stated)	.	.	.	102	.	.
CN(CC(=O)Nc1ccc(F)cc1)CC(=O)Nc1ccc(F)c(F)c1F	105	105	107	116	95	110
COc1ccc(C2c3c(oc4ccccc4c3=O)C(=O)N2CCN2CCOCC2)cc1OC (configuration not stated)	54	74	90	80	96	188*
O=C(NCC1CC1)c1ccccc1Cl	100	97	102	100	92	103
CC(=O)Nc1c(C#N)c(C(C)(C)C)cn1C	106	102	102	100	107	111
NC(=O)C1Cc2ccccc2CN1S(=O)(=O)c1ccc(Cl)s1 (configuration not stated)	97	99	96	101	111	100
